# PubChem BioAssay (NCATS)
# Results filed as inconclusive are left out. Entries that show only a call come without a potency. Calls of active or inactive are those of the source. Calls follow the shape of the dose curve; as a rule, active = well fitted curve in the direction sought with a large enough effect; inconclusive = small, poorly fitted or top-dose-only effect, or another doubt; inactive = no such curve, though single readings can be large; an effect the other way counts as inactive or inconclusive.
# What was measured:
# [1] = qHTS for Inhibitors of Ubiquitin-specific Protease USP2a Using CHOP2 as the Reporter: Cytotox Assay (AID 652170); also: nearly all actives have a fitted effect of over 70% in size; also: potency is read from the fitted curve at half-maximal effect
# Procedure, shortened: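 HCT116 human colon cancer cells, 600 per well in DMEM with 10% FBS, exposed to compounds for 72 hr at 37 deg C. ATP measured by CellTiter-Glo luminescence, normalized to DMSO cells and no-cell background.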
# [2] = target: Ubiquitin carboxyl-terminal hydrolase 2 (Homo sapiens) (UniProt O75604); assay: qHTS for Inhibitors of Ubiquitin-specific Protease USP2a Using CHOP2 as the Reporter: K484 Substrate (AID 652173);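 also: cleavage of internally quenched K48 di-ubiquitin substrate measured as rising fluorescence over time; nearly all actives have a fitted effect of over 70% in size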; also: potency is read from the fitted curve at half-maximal effect
# Sequence of Ubiquitin carboxyl-terminal hydrolase 2 (Homo sapiens) (O75604 whole entry, looked up): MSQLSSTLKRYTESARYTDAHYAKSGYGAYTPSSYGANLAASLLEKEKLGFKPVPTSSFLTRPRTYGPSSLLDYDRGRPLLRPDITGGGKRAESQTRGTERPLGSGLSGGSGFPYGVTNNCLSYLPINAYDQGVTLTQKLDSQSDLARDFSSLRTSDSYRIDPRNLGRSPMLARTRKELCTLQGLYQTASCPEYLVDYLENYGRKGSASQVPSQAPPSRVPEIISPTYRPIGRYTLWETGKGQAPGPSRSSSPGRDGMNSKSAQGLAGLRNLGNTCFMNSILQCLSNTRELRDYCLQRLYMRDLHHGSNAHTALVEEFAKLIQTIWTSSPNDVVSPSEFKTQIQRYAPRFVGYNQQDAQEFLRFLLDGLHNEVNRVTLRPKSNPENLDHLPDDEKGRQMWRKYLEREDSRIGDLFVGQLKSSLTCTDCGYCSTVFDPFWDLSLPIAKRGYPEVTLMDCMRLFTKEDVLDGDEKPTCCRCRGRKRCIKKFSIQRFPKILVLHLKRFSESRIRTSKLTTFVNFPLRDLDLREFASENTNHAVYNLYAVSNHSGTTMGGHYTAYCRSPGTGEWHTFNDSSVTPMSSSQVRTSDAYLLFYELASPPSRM
# Procedure, shortened: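 USP2 (dispensed at 5 nM) was pinned with compounds, then DiUb K48 internally quenched fluorescent substrate (dispensed at 100 nM) was added. The buffer was 20 mM Tris pH 8, 2 mM beta-mercaptoethanol and 0.05% CHAPS. Cleavage was read kinetically as rising fluorescence, Ex 525/Em 598.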
# [3] = target: Calcium and integrin-binding protein 1 (Homo sapiens) (UniProt Q99828); assay: Primary qHTS for Identification of Calcium Integrin Binding Protein 1 (CIB1) Competitor (AID 1508620);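 also: GST tagged CIB1 binding a fluorescein labelled alphaIIb integrin peptide tracer; top concentration of the series differs between compounds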
# Sequence of Calcium and integrin-binding protein 1 (Homo sapiens) (Q99828 whole entry, looked up): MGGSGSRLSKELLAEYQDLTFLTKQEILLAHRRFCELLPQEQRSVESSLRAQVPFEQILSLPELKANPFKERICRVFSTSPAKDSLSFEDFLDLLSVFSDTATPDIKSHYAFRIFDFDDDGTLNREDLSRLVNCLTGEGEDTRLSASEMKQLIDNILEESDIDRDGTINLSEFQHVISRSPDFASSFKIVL
# Procedure, shortened: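 Fluorescence polarization competition: GST-tagged CIB1 (1 uM final) preincubated with compound 15 min at room temperature, then FITC-labelled alphaIIb peptide (100 nM final) added. After 15 min at room temperature, polarization read at Ex 480/Em 540.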
Structure (SMILES),Potency [1],Potency [2],Potency [3]
Cc1ccc(S(=O)(=O)Nc2ccccc2C(=O)Nc2ccc(-c3ccccc3)nn2)cc1,inactive,3.85 µM (active),inactive
CCCCCN1CCC(C(=O)Nc2ccc([S+](=O)([O-])Nc3nccs3)cc2)CC1,inactive,inactive,inactive
Cc1ccc(-c2cc(C(=O)NCc3ccccc3)c3ccccc3n2)cc1C,inactive,13.7 µM (active),inactive
CCCC1CCC(C(=O)Nc2ccc(S(=O)(=O)Nc3nccs3)cc2)CC1 (stereo not given),inactive,10.9 µM (active),inactive
Cc1ccc(S(=O)(=O)Nc2ccccc2C(=O)Nc2ccc(-c3ccccc3)cc2)cc1,13.2 µM (active),2.43 µM (active),inactive
O=C(Nc1nc(-c2ccccc2)cs1)c1ccccc1,inactive,24.3 µM (active),inactive
Cc1ccc(-c2cc(C(=O)Nc3ccccc3C)c3ccccc3n2)cc1C,inactive,21.7 µM (active),inactive
Cc1ccc(-c2cc(C(=O)Nc3ccc(S(=O)(=O)Nc4ccc(C#N)cc4)cc3)c3ccccc3n2)cc1C,inactive,3.06 µM (active),inactive
O=S(=O)(Nc1nc(CN2CCOCC2)nc2sc3c(c12)CCCC3)c1ccc2ccccc2c1,inactive,24.3 µM (active),inactive
Cc1ccc(S(=O)(=O)Nc2ccccc2C(=O)Nc2cccc(-c3ccccc3)c2)cc1,16.6 µM (active),2.17 µM (active),inactive
Cc1ccc(S(=O)(=O)Nc2cccnc2C(=O)Nc2nc(-c3ccccc3)cs2)cc1,14.8 µM (active),1.37 µM (active),inactive
O=c1[nH]c(CCl)nc2sc3c(c12)CCCC3,10.5 µM (active),inactive,inactive
O=C(Nc1ccc(S(=O)(=O)Nc2nccs2)cc1)c1cccnc1,inactive,inactive,inactive
O=C(Nc1ccc(S(=O)(=O)Nc2nccs2)cc1)c1cccc2ccccc12,inactive,24.3 µM (active),inactive
O=C(Nc1ccc([S+](=O)([O-])Nc2nccs2)cc1)c1ncn[nH]1,inactive,inactive,inactive
